In PubChem BioAssay (NCI) one finds growth data, which are given here for eight compounds.

Test systems include DU-145 prostate; K-562 leukemia; MALME-3M melanoma; MDA-MB-231 breast; SF-268 CNS; SF-295 CNS; SF-539 CNS; UACC-257 melanoma; HCT-15 colon; SNB-75 CNS; SNB-19 CNS; U251 CNS; PC-3 prostate; SK-MEL-5 melanoma; UACC-62 melanoma; LOX IMVI melanoma; SK-MEL-28 melanoma; HT29 colon; M14 melanoma; RXF 393 renal.
What all share (test): NCI-60 one-dose screen, 48 h (100 = growth as untreated, 0 = no growth, -100 = all killed)
Holding throughout (settings): 10 µM unless noted

About 83,000 compounds went through this panel and 20% of them were active in at least one assay; those are over-represented in the sample as a whole.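 For each line, cells grew in 96-well plates with the test compound present at a single concentration for 48 hours.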 Unmarked numbers belong to inactive results. The source made the active and inactive calls. Rule for the calls: active = growth percent below 10; inactive = the rest.

`C/C(Cc1ccc(Cl)cc1)=C(/c1ccc(Cl)cc1)c1ccc(OCCN(C)C)cc1`: the growth is 62.3% in the assay on DU-145 prostate; -4.72% (active) with K-562 leukemia; 37.1% in the assay on MALME-3M melanoma; 74.1% in the assay with MDA-MB-231 breast; 85.6% in the assay on SF-268 CNS; 97.2% in the assay on SF-295 CNS. In addition, the growth with SF-539 CNS was 66.7%; with UACC-257 melanoma, 71.3%; in the assay with HCT-15 colon, 2.19% (active); in the assay with SNB-75 CNS, 68.7%; in the assay with SNB-19 CNS, 69.4%; in the assay on U251 CNS it was 38.2%. Also, the growth is 58.1% in the assay with PC-3 prostate; 67.5% in the assay on SK-MEL-5 melanoma; 82% in the assay on UACC-62 melanoma; -88% (active) in the assay with LOX IMVI melanoma; 84.4% in the assay on SK-MEL-28 melanoma.

With `O=C1c2cccc3c(-c4ccc(-c5nc6c7ccccc7c7ccccc7c6[nH]5)cc4)ccc(c23)C(=O)N1CCN1CCNCC1`, the growth in the assay on DU-145 prostate was 42.5%; in the assay with K-562 leukemia, -10.2% (active); with MALME-3M melanoma, 85.4%; in the assay with MDA-MB-231 breast, 63.3%; in the assay with SF-268 CNS, 104%; in the assay on SF-295 CNS, 101%. In addition, the growth in the assay with SF-539 CNS is 73.8%; in the assay with UACC-257 melanoma it was 108%; with HCT-15 colon it was 40.9%; with HT29 colon, 5.47% (active); in the assay with SNB-75 CNS, 103%; in the assay with SNB-19 CNS, 103%. The growth with U251 CNS is 62.1%; in the assay on PC-3 prostate, 66.6%; with UACC-62 melanoma, 106%; with LOX IMVI melanoma, -55.8% (active); in the assay on SK-MEL-28 melanoma, 119%.

For `COc1cc(C2CC(=O)Nc3n[nH]c(-c4ccccc4)c32)cc(OC)c1OC` (stereo unspecified), the growth with DU-145 prostate was 102%; with K-562 leukemia, 24.6%; with MALME-3M melanoma it was 68.5%; in the assay with MDA-MB-231 breast, 63.9%; in the assay with SF-268 CNS, 90.7%; in the assay on SF-295 CNS it was 75.5%. Also, the growth in the assay on SF-539 CNS was 81.2%; in the assay on M14 melanoma, 53.3%; in the assay on HCT-15 colon, 68.4%; in the assay with HT29 colon, 47.1%; with SNB-75 CNS, 47.7%; in the assay on SNB-19 CNS it was 75.4%. Besides, the growth with U251 CNS is 62.9%; in the assay on PC-3 prostate, 59.3%; in the assay with SK-MEL-5 melanoma, 68%; in the assay on UACC-62 melanoma it was 38%; with LOX IMVI melanoma, 70.3%; in the assay with SK-MEL-28 melanoma, 66.5%.

Regarding `CCOC(=O)Cc1csc2nc(-c3ccccc3)nn12`, the growth was 108% in the assay with DU-145 prostate; 128% in the assay on K-562 leukemia; 104% in the assay on MDA-MB-231 breast; 110% in the assay on RXF 393 renal; 105% in the assay with SF-268 CNS; 127% in the assay on SF-295 CNS. The growth in the assay with SF-539 CNS is 95.6%; with UACC-257 melanoma, 119%; in the assay on M14 melanoma, 104%; with HCT-15 colon, 113%; with HT29 colon it was 106%; with SNB-75 CNS, 105%. Besides, the growth was 90.2% in the assay with SNB-19 CNS; 106% in the assay on U251 CNS; 101% in the assay on PC-3 prostate; 107% with SK-MEL-5 melanoma; 98.6% with UACC-62 melanoma; 89% in the assay on LOX IMVI melanoma. Moreover, the growth with SK-MEL-28 melanoma is 117%.

Regarding `CCOc1cccnc1/C=N/NC(N)=S`, the growth in the assay with DU-145 prostate was 34.4%; in the assay with K-562 leukemia it was 31.4%; in the assay on MDA-MB-231 breast, 49.6%; in the assay with RXF 393 renal, 61.4%; in the assay with SF-268 CNS, 32.9%; in the assay on SF-295 CNS, 5.53% (active). In addition, the growth with SF-539 CNS is 47.7%; with UACC-257 melanoma it was 95.7%; with M14 melanoma it was 42.4%; with HCT-15 colon, 40.2%; in the assay on HT29 colon it was 56.7%; in the assay on SNB-75 CNS it was 68.7%. The growth was 69.4% with SNB-19 CNS; 36.1% in the assay on U251 CNS; 37.3% in the assay with PC-3 prostate; 55.4% in the assay on SK-MEL-5 melanoma; 50.6% in the assay with UACC-62 melanoma; 35.9% in the assay on LOX IMVI melanoma. Moreover, the growth in the assay on SK-MEL-28 melanoma was 76.1%.

For `Cn1cc(-c2ccc3nc(-c4ccc(CC(=O)Nc5cc(C(C)(C)C)no5)cc4)cnc3c2)cn1`, the growth in the assay on DU-145 prostate is 22.6% [30 µM]; in the assay on K-562 leukemia, 4.38% [30 µM] (active); with MALME-3M melanoma, 0.481% [30 µM] (active); in the assay with MDA-MB-231 breast it was -5.94% [30 µM] (active); with SF-268 CNS it was 27.4% [30 µM]; with SF-295 CNS, 23.2% [30 µM]. For the same compound, the growth was 16.3% [30 µM] in the assay with SF-539 CNS; 41.9% [30 µM] with UACC-257 melanoma; 11.5% [30 µM] with HCT-15 colon; 58.4% [30 µM] in the assay on HT29 colon; 26.5% [30 µM] in the assay with SNB-75 CNS; 53.6% [30 µM] in the assay with SNB-19 CNS. In addition, the growth with U251 CNS was 37.3% [30 µM]; in the assay on PC-3 prostate, 40.2% [30 µM]; in the assay on UACC-62 melanoma, 9.8% [30 µM] (active); with SK-MEL-28 melanoma it was 37.5% [30 µM].

For the compound `CSc1nc(N)c(CNC(C)c2ccccc2)c(=O)n1C` (stereo unspecified), the growth is 118% in the assay on DU-145 prostate; 96.2% in the assay on K-562 leukemia; 114% with MDA-MB-231 breast; 98.9% in the assay with RXF 393 renal; 106% in the assay with SF-268 CNS; 117% in the assay on SF-295 CNS. The growth with SF-539 CNS was 94.9%; in the assay on UACC-257 melanoma, 90.2%; in the assay with M14 melanoma, 97.5%; in the assay on HCT-15 colon it was 104%; with HT29 colon, 105%; with SNB-75 CNS it was 93.4%. In addition, the growth in the assay on SNB-19 CNS is 98.9%; with U251 CNS, 95%; with PC-3 prostate, 101%; in the assay on SK-MEL-5 melanoma it was 113%; in the assay on UACC-62 melanoma, 98.8%; in the assay with LOX IMVI melanoma it was 92.3%. The growth with SK-MEL-28 melanoma was 109%.

For `Nc1c(C(=O)Nc2ccccc2)sc2nc3c(cc12)CCCCCC3`, the growth is 18.6% in the assay on DU-145 prostate; 7.92% (active) with K-562 leukemia; 31.3% in the assay on MALME-3M melanoma; -38.7% (active) with RXF 393 renal; 36.6% in the assay on SF-268 CNS; -0.47% (active) with SF-295 CNS. The growth in the assay on SF-539 CNS was -41.8% (active); in the assay on UACC-257 melanoma, 44.9%; in the assay on HCT-15 colon, 16.3%; with HT29 colon, -9.08% (active); with SNB-75 CNS it was 4.5% (active); in the assay with U251 CNS, 9.62% (active). The growth was 31.8% in the assay with PC-3 prostate, 9.45% (active) in the assay on SK-MEL-5 melanoma, 35.1% in the assay with LOX IMVI melanoma and 27.8% in the assay on SK-MEL-28 melanoma.
